Screening data: PubChem, several laboratories
AHR activator: AHR activators, primary screen, cell-based, luminescence, luciferase reporter, human | Aryl hydrocarbon receptor (Homo sapiens), P35869 | AHR-responsive luciferase reporter cells | activation, % at 5 µM | 2.5% of 320,000 active; in the data active means activation above about 47%;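 further: 0% = vehicle wells and 100% = reference agonist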
Target sequence (P35869 whole entry, looked up): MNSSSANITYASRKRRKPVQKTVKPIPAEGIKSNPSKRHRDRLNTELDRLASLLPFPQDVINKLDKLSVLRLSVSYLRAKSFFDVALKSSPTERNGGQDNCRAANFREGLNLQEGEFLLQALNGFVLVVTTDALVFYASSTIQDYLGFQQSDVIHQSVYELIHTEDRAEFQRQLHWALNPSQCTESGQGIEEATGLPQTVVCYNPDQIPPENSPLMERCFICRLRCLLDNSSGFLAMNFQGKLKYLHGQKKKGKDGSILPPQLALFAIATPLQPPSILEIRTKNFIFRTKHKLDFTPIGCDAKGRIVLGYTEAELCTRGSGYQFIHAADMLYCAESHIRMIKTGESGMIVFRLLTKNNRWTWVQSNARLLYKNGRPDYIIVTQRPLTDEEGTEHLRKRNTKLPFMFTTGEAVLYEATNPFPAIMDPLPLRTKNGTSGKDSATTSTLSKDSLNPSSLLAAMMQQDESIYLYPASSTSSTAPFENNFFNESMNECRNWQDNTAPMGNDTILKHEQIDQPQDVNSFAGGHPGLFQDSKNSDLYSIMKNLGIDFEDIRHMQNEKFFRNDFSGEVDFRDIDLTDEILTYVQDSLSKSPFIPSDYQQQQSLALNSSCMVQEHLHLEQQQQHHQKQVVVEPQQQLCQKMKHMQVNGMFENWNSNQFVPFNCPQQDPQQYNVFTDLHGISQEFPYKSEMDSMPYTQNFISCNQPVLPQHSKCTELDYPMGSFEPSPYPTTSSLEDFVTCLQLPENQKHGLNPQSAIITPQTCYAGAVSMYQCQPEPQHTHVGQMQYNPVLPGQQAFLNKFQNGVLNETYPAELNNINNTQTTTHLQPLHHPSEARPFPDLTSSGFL
HSF-1 act: HSF-1 activators, primary screen, NIH3T3-HGL cells, MG132 stress, luminescence, single point. activation, % at 9 µM. 1.7% of 300,000 active. NIH3T3-HGL HSF-1 luciferase reporter, 8 h; 100% = twice DMSO control signal. AID 504408, 2011;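 active means mean replicate activation of at least 50% with a set share of replicates each reaching 50%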;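 further: 0% = median of the neutral control wells and 100% = twice that signal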
FXN GAA850 act: FXN promoter activators, primary screen, cell-based, luciferase luminescence, HEK293 lucGAA850; activation, % at 6 µM; 0.56% of 360,000 active; HEK293 lucGAA850 FXN promoter luciferase reporter, 24 h; percent of 10 µM SAHA response;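 active means activation above the average of all compounds screened plus 3 SD, cutoff fixed separately per campaign, cut at about 7.5% in these data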;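 further: 0% = DMSO wells and 100% = 10 µM SAHA wells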
HSF1 inhib: HSF1 inhibitors in luciferase reporter cells, primary screen, cell-based, NIH3T3, luminescence. AID 2098, 2009. activity change, negative = inhibition, % at 7.5 µM (by protocol). 0.77% of 300,000 active. NIH3T3-HGL HSE-luciferase, MG132-induced, luminescence 8 h; active compounds read low;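 active means more than half of replicate wells show activity change below -50%, luminescence cut by over half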;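 further: luciferase reports HSF-1 transcriptional activity via heat shock element; 0% = median of DMSO wells and -100% = zero luminescence signal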
AHR act cf: AHR activators, confirmation, cell-based, luminescence, luciferase reporter, human | activation, % at 9 µM | shares compounds with AHR activator | AID 2845, 2010 | 87% of 2,300 active | human cells, AHR-responsive luciferase reporter; in the data active means activation above about 49%;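 further: HepG2 hepatoma cells carrying a DRE-driven firefly luciferase reporter; 0% = vehicle wells and 100% = reference agonist wells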
PXR act counter: human PXR activators, counter-screen for AHR activator project, cell-based, luciferase luminescence. activation, % at 11.6 µM. shares compounds with AHR activator. cell-based PXR reporter. 88% of 2,300 active; in the data active means activation above about 11%;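 further: human hepatoma DPX-2 cells expressing full-length human PXR; 0% = DMSO and 100% = reference agonist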
Starred values were filed as active, the others as inactive; ? = inconclusive; · = no result shown. Hits are enriched below; roughly 4.6% of the tested compounds scored in any of these assays.

SMILES	AHR activator	HSF-1 act	FXN GAA850 act	HSF1 inhib	AHR act cf	PXR act counter
Cn1cc(-c2nc3ccccc3[nH]2)c2ccccc21	138*	30	0	9	122*	64*
Cn1c(SCC(=O)N/N=C/C=C/c2ccccc2[N+](=O)[O-])nc2ccccc21	117*	1	0	-5	56*	75*
O=Cc1ccc(N2CCCC2)c([N+](=O)[O-])c1	1	19	0	3	·	·
CCn1cc(CNC(=O)C2CCC(=O)N(Cc3ccc(Cl)cc3)C2)cn1 (stereo unspecified)	-1	-16	2	-3	·	·
c1ccc2c(c1)nc(-c1ccncc1)n1nnnc21	0	5	3	-8	·	·
O=C1c2ccccc2NC(c2ccc(Br)s2)N1O (stereo unspecified)	80*	34	·	-3	81*	25*
O=C(Nc1ccccc1)c1cc2ccccc2o1	93*	47	5	19	68*	21*
CCOC(=O)NC(=O)/C(C#N)=C\Nc1sccc1C(=O)OC	3	2	-1	1	·	·
COc1cccc(/C=N/n2c(=O)[nH]c3ccccc32)c1OC	118*	28	3	5	94*	18*
Cc1noc(C)c1C(=O)N1CCC(Cc2ccccc2)CC1	-4	4	1	-2	·	·
CC(=O)c1ccc(NC(=O)c2cc(Cl)nc3ccccc23)cc1	96*	6	1	2	82*	·
O=C(NNS(=O)(=O)c1ccc(Cl)cc1)c1sccc1-n1cccc1	2	-14	-1	7	·	·
Cc1ccc(S(=O)(=O)/N=C(/Nc2nc(C)cs2)c2ccccc2)cc1	1	·	0	·	·	·
N/C(=N\OC(=O)c1ccccc1Cl)c1cccnc1	102*	47	3	16	104*	5
O=C(Nc1ccon1)c1cnc2sccn2c1=O	139*	9	3	-4	107*	·
O=C(CNC(=O)c1ccccc1F)N/N=C/c1cn[nH]c1-c1ccccc1	140*	2	1	-1	92*	19*
O=C(COC(=O)c1n[nH]c2ccccc12)NCCc1ccccc1	98*	·	-1	·	91*	19*
Cc1ccc(NC(=O)CN(C)CC(=O)Nc2ccccc2C#N)cc1	5	-14	0	-2	·	·
C=CCn1c(NC(=O)c2ccccc2)nc2ccccc21	87*	35	1	10	126*	33*
O=C(NCCc1ccccc1)c1c[nH]c2c(F)cccc2c1=O	141*	5	3	11	130*	83*
CC1CCCC(C)N1/N=C/C=C/c1ccccc1[N+](=O)[O-] (stereo unspecified)	84*	?	2	22	109*	67*
O=C(N/N=C/c1ccc2cccc(OCc3ccccc3)c2n1)c1ccc(Cl)cc1	99*	9	3	6	70*	13*
CCOC(=O)c1cccc(NC(=O)/C(=C\c2ccccc2)NC(=O)c2ccccc2Cl)c1	-4	9	-4	-3	·	·
O=C(C1CCC(Cn2c(=S)[nH]c3ccccc3c2=O)CC1)N1CCOCC1 (stereo unspecified)	-2	33	-1	8	·	·
Cc1cccc(CC2S/C(=N/c3cccc(C)n3)NC2=O)c1 (stereo unspecified)	17	-13	-1	-6	·	·
SMILES	AHR activator	HSF-1 act	FXN GAA850 act	HSF1 inhib	AHR act cf	PXR act counter
COCCN1C(=O)N[C@@H](CCc2ccccc2)[C@H](C(=O)OC)[C@H]1C	5	3	-1	2	·	·
O=C(Nc1ccccc1N1CCN(C(=O)c2ccc(Cl)cc2)CC1)c1cc(Br)ccc1Cl	8	2	1	4	·	·
Cc1cccc(NC(=O)c2ccc(Cl)c(S(=O)(=O)N3CCc4ccccc43)c2)n1	26	·	-2	·	·	·
Cc1c(C(=O)O/N=C(\N)c2ccccn2)cccc1[N+](=O)[O-]	97*	33	1	16	92*	12*
COc1ccc(N(CC(=O)NCc2ccccc2)S(=O)(=O)c2c(C)nn(C)c2C)cc1	0	0	-1	-6	·	·
CN(C1=C(N2CCOCC2)C(=O)c2ccccc2C1=O)c1ccccc1	25	-12	-2	-2	·	·
O=C(Nc1nccs1)c1cc2c(s1)-c1ccccc1OC2	150*	38	3	23	115*	20*
CCOc1ccc(N(C(=O)c2ccc(S(=O)(=O)N3CCCC3)cc2)C2C=CS(=O)(=O)C2)cc1 (stereo unspecified)	-1	6	1	-2	·	·
CCOc1ccc2oc(C(=O)Nc3ccc4c(c3)OCO4)c(C)c2c1	83*	31	4	17	38	25*
COc1ccc(/C=N/N2CCN(c3ccc(Cl)cc3)CC2)cc1	-1	6	0	4	·	·
CCOc1ccc(NS(=O)(=O)c2ccc(NS(=O)(=O)c3ccc(SC)cc3)cc2)cc1	3	13	4	-3	·	·
CCOC(=O)C1CCN(C(=O)c2ccc3c(c2)S(=O)(=O)c2ccccc2C3=O)CC1	0	3	1	-2	·	·
COCC(C)n1c(COc2ccccc2F)nnc1SCC(=O)Nc1oc(C)c2c(C)n[nH]c(=O)c12 (stereo unspecified)	6	3	-2	-1	·	·
[O-]/[N+](=C/c1cccnc1)c1ccc(Br)cc1	93*	35	3	22	117*	18*
Clc1ccc(Cn2ccc3ccccc32)cn1	26	6	2	0	·	·
C[C@H](NC(=O)[C@@H]1CSC2c3ccccc3C(=O)N21)C(=O)NCCc1ccccc1 (stereo partly specified)	124*	70*	2	29	107*	59*
CCN(CC)c1ccc(/C=N/NC(=O)C2CC2)cc1	85*	6	0	2	77*	44*
COc1ccc(Nc2ncnc3ccc(Br)cc23)cc1OC	86*	-33	-9	-28	72*	18*
CC1Oc2ccccc2OC1C(=O)Nc1nccs1 (stereo unspecified)	80*	15	2	-3	105*	10*
Cn1c(=O)n(CCc2ccccc2)c(=O)c2c1ncn2Cc1ccccc1	81*	1	-2	11	95*	28*
Nc1ccc(-c2nc3c(ccc4ccccc43)[nH]2)cc1	83*	47	-6	39	60*	10
CCOC(=O)c1ccc(NC(=S)N2CCN(S(C)(=O)=O)CC2)cc1	0	-51	4	-46	·	·
CCOc1cccc(/C=C/c2ccc3cccc(O)c3n2)c1O	96*	3	3	12	109*	8
CS(=O)(=O)N1CCc2cc(S(=O)(=O)Nc3ccc4oc5c(c4c3)CCCC5)ccc21	0	-13	1	-11	·	·
CC(C)C[C@H](NC(=O)N1CC(=O)Nc2ccccc21)C(=O)N[C@@H](Cc1c[nH]c2ccccc12)C(=O)O	15	-2	0	-5	·	·
CN(C)c1ccc(Nc2ncnc3ccc(Br)cc23)cc1	92*	-54	-5	-53*	47	10
